Test results from PubChem BioAssay AID652054 (National Center for Advancing Translational Sciences (NCATS), 2013).
Hit rate of the full screen: of about 360,000 compounds, about 9,100 (2.5%) were called active. About 4% were inconclusive and are not listed. The full list was thinned out, with actives kept by preference. Values without a mark were called inactive. No stated cut-off is given here; in the data, active means max response below about -50%; inconclusive means no clear call, values can overlap the other calls; inactive means above that.

What follows are compounds tested against D(3) dopamine receptor (Homo sapiens) (UniProt P35462) (assay: qHTS of D3 Dopamine Receptor Antagonist: qHTS). Details: D3R cells, DiscoveRx beta-arrestin luminescence, antagonist mode; hits give low values.
Chain of D(3) dopamine receptor (Homo sapiens) (P35462 whole entry, looked up): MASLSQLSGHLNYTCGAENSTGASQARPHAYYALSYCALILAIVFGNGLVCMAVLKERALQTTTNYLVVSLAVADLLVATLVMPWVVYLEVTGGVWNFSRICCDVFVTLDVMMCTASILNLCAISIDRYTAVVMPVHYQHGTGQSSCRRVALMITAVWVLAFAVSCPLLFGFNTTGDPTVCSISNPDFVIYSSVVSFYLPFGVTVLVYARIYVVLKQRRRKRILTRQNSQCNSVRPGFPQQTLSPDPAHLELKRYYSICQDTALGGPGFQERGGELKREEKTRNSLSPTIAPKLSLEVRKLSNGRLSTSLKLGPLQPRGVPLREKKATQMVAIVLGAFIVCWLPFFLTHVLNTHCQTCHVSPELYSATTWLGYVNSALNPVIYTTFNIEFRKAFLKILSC
Excerpt: D3 DARs represent a very important target for the treatment of several neuropsychiatric disorders. Indeed, one of the most promising therapeutic applications for the D3 DAR is in the area of addiction and related disorders. […] These findings have been observed with a number of addictive substances including cocaine, amphetamine, nicotine, and alcohol. […] Antagonism of the D3 DAR may also be therapeutic in the treatment of schizophrenia or psychosis. […] Since the D3 DAR is expressed in areas of the CNS associated with the control of mood and emotion, it has been hypothesized that selective antagonism of the D3 DAR may be effective in treating psychosis without inducing the motor side effects typically seen with D2 DAR antagonists.
This part of the project aims to discover novel antagonist.
NIH Chemical Genomics Center [NCGC]
NIH Molecular Libraries Probe Centers Network [MLPCN]
Assay Submitter (PI): David Sibley, NINDS
Freshly passaged cells are plated in 1536 well white, solid bottom plates at a density of 1500 cells/well in 3microl of complete media. After an overnight incubation at 37 degrees C in 5% CO2, cells are loaded with 23nl of test compound from the compound library (as well as dopamine controls) using a 1536 pintool and incubated at 37 degrees C for 90 minutes. Two microliters of DiscoveRx reagent is then added to all cells, and they are incubated for an additional 30 - 60 minutes at room temperature. Following incubation, luminescence is measured on a ViewLux CCD-based luminometer reader using a 20 sec exposure time.
On the % scale 0 is the no-effect control and ±100 the full control effect.

| SMILES | max response, negative = inhibition |
| --- | --- |
| CN(C)CCN(CC1CCCN(Cc2ccccc2F)C1)C(=O)Cc1ccc(F)c(F)c1 (stereo not given) | -0.712% |
| COC1=C[C@@H]2[C@@H]3Cc4ccc(OC)c(O)c4[C@]2(CCN3C)CC1=O | 2.57% |
| c1ccc(C(CN2CCCCC2)c2ccccc2)cc1 | 5.85% |
| CC(=O)NCC1=C(c2ccc3ccccc3c2)C[C@@H]2CC[C@H]1N2Cc1ccco1 | -16.9% |
| COc1cc(C(c2c(O)c3ccccc3oc2=O)c2c(C)n(C)n(-c3ccccc3)c2=O)ccc1O (stereo not given) | 9.1% |
| COc1ccc2c(c1O)-c1cccc3c1[C@@H](C2)N(C)CC3 | -64.4% (active) |
| CCC(=O)CC(c1ccc([N+](=O)[O-])cc1)c1c(O)c2ccccc2oc1=O (stereo not given) | -88.6% (active) |
| C[C@H]1CN([C@@H](C)CO)C(=O)CCCn2nncc2CO[C@H]1CN(C)C(=O)Oc1cccc2ccccc12 | 27% |
| Cc1cccc(-n2c(C)nc3cc(C(=O)N4CCC5(CC4)OCCO5)ccc32)c1 | -5.12% |
| CC(Cc1ccccc1)NCCC(c1ccccc1)c1ccccc1 (stereo not given) | -75.4% (active) |
| O=C(Cc1ccccc1[N+](=O)[O-])N1CCN(Cc2ccc3c(c2)OCO3)CC1 | -4.07% |
| CCOC(=O)C(O)(c1ccc(NC(=O)c2ccco2)c(OC)c1)C(F)(F)F (stereo not given) | 44% |
| CC(=O)NC(=O)NC(C)Cc1ccccc1 (stereo not given) | 0% |
| CCOC(=O)C1CN(C)CCC1=O (stereo not given) | -50.3% (active) |
| O=[N+]([O-])c1ccc(C2C3C(c4ccccc4)=NC4(CCCCC4)N32)cc1 (stereo not given) | 4.9% |
| CCC/C(=N\O)c1c[nH]c2ccccc12 | -19.7% |
| CCn1cc(CN2CCCC(C(=O)c3cccc(C(F)(F)F)c3)C2)cn1 (stereo not given) | -84.1% (active) |
| Fc1ccc(C2N3CCCN23)cc1 (stereo not given) | 17.3% |
| COc1ccc(C(=O)C2CCCN(Cc3ccc(C)s3)C2)cc1OC (stereo not given) | 1.99% |
| COC(=O)CN(CCCl)P1(=O)OCCCN1CCCl (stereo not given) | 9.55% |
| Oc1cc2c(cc1CN1CCN(c3ccccc3)CC1)OCO2 | -71.5% (active) |
| O=P(OC1=CCCCC1)(c1ccccc1)c1ccccc1 | 16.2% |
| CC1CCC(N(C)C2CCN(C)CC2)CC1 (stereo not given) | -17.4% |
| O=C(N/N=C/c1c(O)n(C2CC2)c(=S)[nH]c1=O)c1ccccc1 | -25.4% |
| CCN1CCN(Cc2cc(OC)c3c(c2)OCO3)CC1 | 2.18% |
| CC1(C)Cc2c(C#N)c(N3CCNCC3)nc(-c3ccco3)c2CS1 | -15.4% |
| Cc1ccc(-n2c(-c3ccc([N+](=O)[O-])cc3)nc3ccccc3c2=O)cc1 | 7.83% |
| Cc1cc(=O)oc2c(C)c(OCC(=O)N3CCN(Cc4ccc5c(c4)OCO5)CC3)ccc12 | 0.853% |
| CN(C)CC1Oc2ccccc2OC1(O)c1ccccc1 (stereo not given) | -95.3% (active) |
| Fc1cccc(F)c1CN1CCN(Cc2c(F)cccc2F)CC1 | -59.3% (active) |
